Measured values from PubChem BioAssay (NCATS).
Several values for one entry are separate records, joined by “and”; a condition that tells them apart may be missing. Equal values may be shown once. Results filed as inconclusive are left out. Where a call stands in place of a potency, no number is given. Activity calls are given as the source filed them. Calls follow the shape of the dose curve; as a rule, active = well fitted curve in the direction sought with a large enough effect; inconclusive = small, poorly fitted or top-dose-only effect, or another doubt; inactive = no such curve, though single readings can be large; an effect the other way counts as inactive or inconclusive.

target: Calcium and integrin-binding protein 1 (Homo sapiens) (UniProt Q99828); experiment: Primary qHTS for Identification of Calcium Integrin Binding Protein 1 (CIB1) Competitor (AID 1508620); details: CIB1-GST / FITC-alphaIIb peptide fluorescence polarization; series mostly up to 114 µM; also: potency is read from the fitted curve at half-maximal effect
Method in brief: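 Fluorescence polarization competition: CIB1-GST (1 uM final) preincubated with compound 15 min at room temperature, then FITC-labeled alphaIIb peptide (100 nM final) added for another 15 min. Polarization read at Ex 480/Em 540.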

Calcium and integrin-binding protein 1 (Homo sapiens), sequence (Q99828 whole entry, looked up): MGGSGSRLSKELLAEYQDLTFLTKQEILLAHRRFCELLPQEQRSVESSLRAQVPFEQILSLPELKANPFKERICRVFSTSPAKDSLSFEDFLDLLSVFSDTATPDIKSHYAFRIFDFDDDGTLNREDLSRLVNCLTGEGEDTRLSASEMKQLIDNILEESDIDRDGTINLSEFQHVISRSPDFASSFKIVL

Row | Structure (SMILES) | Potency
1 | COC(=O)C1=CO[C@@H](O)[C@@H]2C(CO)=CC[C@H]12 | inactive
2 | Nc1ncnc2n[nH]c(Nc3ccc(F)cc3)c12 | inactive
3 | C[C@@H](O[C@H]1OCCN(Cc2n[nH]c(=O)[nH]2)[C@H]1c1ccc(F)cc1)c1cc(C(F)(F)F)cc(C(F)(F)F)c1 | inactive
4 | Clc1ccc2c(c1)N=C(N1CCNCC1)c1ccccc1N2 | inactive
5 | O=[N+]([O-])c1ccc(-c2nc(-c3ccc(F)cc3)c(-c3ccncc3)[nH]2)cc1 | inactive
6 | CC(C)N(CCC(=O)c1ccc2ccccc2c1)Cc1ccccc1 | 28.2 µM (active)

tested on: not listed separately; experiment: Confirmatory qHTS for small molecule stabilizers of the endoplasmic reticulum resident proteome: Secreted ER Calcium Modulated Protein (SERCaMP) assay (AID 1508628); details: SERCaMP secreted luciferase ER calcium/proteostasis reporter; series mostly up to 76.3 µM; also: nearly all actives have a fitted effect of over 40% in size; also: potency is read from the fitted curve at half-maximal effect
Method in brief: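 SH-SY5Y cells stably expressing GLuc-SERCaMP, treated 16 h with compound (primary 1.53, 7.67, 38.3 uM; confirmation 11 concentrations, up to 76.6 uM), then 100 nM thapsigargin for 4 h. Secreted Gaussia luciferase in medium read by coelenterazine luminescence.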

Row | Structure (SMILES) | Potency
7 | O=C1NC(c2cccc([N+](=O)[O-])c2)=CCN1c1ccccc1O | 3.16 µM (active)
8 | Clc1ccc2c(c1)N=C(N1CCNCC1)c1ccccc1N2 | 14.1 µM (active) and 10 µM (active)
9 | COc1cccc2c1[C@@H]1CN(CCCCn3c(=O)[nH]c4c(sc5ncc(-c6ccccc6)nc54)c3=O)C[C@@H]1CO2 | inactive

tested on: not listed separately; experiment: Primary qHTS for small molecule stabilizers of the endoplasmic reticulum resident proteome: Secreted ER Calcium Modulated Protein (SERCaMP) assay (AID 1508630); details: SH-SY5Y GLuc-SERCaMP (Gaussia luciferase released on ER calcium loss) secretion, thapsigargin, luminescence; series mostly up to 38.4 µM
Method in brief: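 GLuc-SERCaMP-expressing SH-SY5Y cells, pretreated 16 h with compound, are challenged with thapsigargin to empty ER calcium stores; after 4 h, coelenterazine is added directly to the medium and luminescence is imaged.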

Row | Structure (SMILES) | Potency
10 | N[C@@H](Cn1ccc(=O)c(O)c1)C(=O)O | inactive
11 | COc1ccccc1N1CCN(CCN2C(=O)CC3(CCCC3)CC2=O)CC1 | inactive
12 | O=C1NC(c2cccc([N+](=O)[O-])c2)=CCN1c1ccccc1O | inactive
13 | CCN(CC)CCNC(=O)c1ccc(NS(C)(=O)=O)cc1 | inactive
14 | O=C1NC(=O)/C(=C/c2ccc3c(c2)OC(F)(F)O3)S1 | inactive
15 | Brc1ccc([C@H]2CN3CCSC3=N2)cc1 | inactive
16 | NC(N)=NCCCCN=C(N)N | inactive
17 | C[N+](C)(C)CCO | inactive
18 | O=C(Nc1ccc(S(=O)(=O)N2CCOCC2)cc1)c1cc(Cl)ccc1NS(=O)(=O)c1ccc(Cl)s1 | inactive
19 | Cn1cnc2c(NCc3ccccc3)nc(NCCO)nc21 | inactive
20 | Nc1ncnc2n[nH]c(Nc3ccc(F)cc3)c12 | inactive
21 | CC(C)N(CCC(=O)c1ccc2ccccc2c1)Cc1ccccc1 | inactive
